Sampled rows, rich in hits. Any-hit rate of the full collection: about 11%.
HPGD block: qHTS Assay for Inhibitors of HPGD (15-Hydroxyprostaglandin Dehydrogenase); purified HPGD, NADH fluorescence kinetic, PGE2 substrate; AID 894, 2007; 15-hydroxyprostaglandin dehydrogenase [NAD(+)] (Homo sapiens), P15428; actives 4.3% (n = 150,000); Potency, µM, inactives show top-dose activity change, negative = inhibition, hits mostly inhibitors; further: potency means the concentration at half of the fitted maximal effect
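20 nM HPGD preincubated 15 min at room temperature with compound in 50 mM Tris-HCl pH 8, 0.01% Tween 20. Started with 1 mM NAD+ and 30 uM prostaglandin E2; NADH fluorescence (360/450 nm) read 5 times over 30-s intervals, last minus first.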
PNC inhibitor: High Content Assay for Compounds that inhibit the Assembly of the Perinucleolar Compartment; PC3M PTB-GFP, PNC prevalence imaging, 16 h; stronger effect = lower value; activity change (PNC), negative = inhibition, % at 10 µM; actives 3.1% (n = 140,000); AID 2417, 2010;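 active means readout at or below -70, meaning at least 70% loss of cells showing the perinucleolar compartment, a nuclear body marking cancer cells; inconclusive means readout between -30 and a set limit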;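 further: plate controls were DMSO wells for no effect and camptothecin positive control wells for full effect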
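Compounds are pinned in duplicate onto adhered PC3M cells stably expressing GFP-tagged PTB and incubated 16 h at 37 C. Cells are then fixed, nuclei stained with Hoechst, and PNC-positive cells counted.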
ALDH1A1 inh: qHTS Assay for Inhibitors of Aldehyde Dehydrogenase 1 (ALDH1A1); Aldehyde dehydrogenase 1A1 (Homo sapiens), P00352; Purified ALDH1A1, NADH fluorescence, propionaldehyde substrate; Potency, µM (titrated, usually from 75.3 µM), for the others: at the highest dose activity, negative = inhibition, hits mostly inhibitors; actives 7.3% (n = 220,000); AID 1030, 2008;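 further: potency means the concentration at half of the fitted maximal effect; plate controls were no enzyme wells and a reference inhibitor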
Target sequence (P00352 whole entry, looked up): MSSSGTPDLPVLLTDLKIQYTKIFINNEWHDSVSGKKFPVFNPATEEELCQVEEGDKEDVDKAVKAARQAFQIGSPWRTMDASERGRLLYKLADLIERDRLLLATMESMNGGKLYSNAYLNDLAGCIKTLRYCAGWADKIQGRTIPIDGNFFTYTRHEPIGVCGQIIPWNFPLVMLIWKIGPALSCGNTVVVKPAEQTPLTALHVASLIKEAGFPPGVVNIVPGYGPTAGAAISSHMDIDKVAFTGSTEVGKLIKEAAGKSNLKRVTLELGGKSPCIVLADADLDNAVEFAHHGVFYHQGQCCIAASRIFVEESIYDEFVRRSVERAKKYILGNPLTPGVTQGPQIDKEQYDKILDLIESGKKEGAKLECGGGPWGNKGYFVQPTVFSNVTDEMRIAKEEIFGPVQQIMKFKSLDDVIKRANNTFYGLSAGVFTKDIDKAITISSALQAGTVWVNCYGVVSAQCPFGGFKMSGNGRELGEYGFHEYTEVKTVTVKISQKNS
* = called active by the depositor; [ ] = another dose, or the depositor's remark. Unless noted, the call rests on the fitted dose curve; in most records, active means well fitted inhibition curve with a large enough effect (not every such curve was filed as active); inconclusive means small, poorly fitted or top-dose-only effect, or another doubt; inactive means no such curve, though single readings can be large or run the other way. Unless noted, on the % scale 0 is the no-effect control and ±100 the full control effect.

Results for CCC1=C2CC[C@H]3C(=O)NC(=O)[C@H]3[C@H]2[C@@]2(C)C(=NCC3CC3)OC(=O)N2C1=O ?
HPGD block: -9.9%; ALDH1A1 inh: 5.3%

How did Cc1c(Cl)cccc1NC(=S)N=Nc1c(O)n(CN2CCOCC2)c2ccccc12 do in these assays?
HPGD block: -8.7%; PNC inhibitor: inconclusive; ALDH1A1 inh: inconclusive

What do the screens show for `O=C(CSc1ncnc2ccccc12)NCC(=O)c1ccccc1`?
ALDH1A1 inh: 12.5%

What do the screens show for `CCc1cc(=O)oc2cc(C)c3c(C)coc3c12`?
HPGD block: -27.2%; PNC inhibitor: inconclusive; ALDH1A1 inh: inconclusive

How did COc1ccc(NC(=O)CCCn2c(=O)c3sccc3n(Cc3ccc(C)cc3)c2=O)cc1 do in these assays?
HPGD block: -23.8%; PNC inhibitor: inconclusive; ALDH1A1 inh: inconclusive

How did CCOC(=O)c1oc2cccc(O)c2c1C do in these assays?
HPGD block: -12.7%; PNC inhibitor: 33.5; ALDH1A1 inh: -2.6%

Results for O=C(Nc1ccccc1CC[N+](=O)[O-])N1CCN(c2ccccc2)CC1 ?
ALDH1A1 inh: 8.91µM*

How did CC(C)CC(NC(=O)c1ccc(Cl)cc1)C(=O)OCc1cc([N+](=O)[O-])cc2c1OCOC2 (configuration not stated) do in these assays?
HPGD block: -7.0%; PNC inhibitor: -2.1; ALDH1A1 inh: inconclusive

How did CC(=O)c1cccc(N2Cc3ccccc3C2=NC(=O)CCl)c1 do in these assays?
ALDH1A1 inh: 3.55µM*

What do the screens show for `CN(C(=O)c1ccc2c(Cl)c3c(nc2c1)CCC3)c1ccccc1`?
HPGD block: 4.47µM*; PNC inhibitor: -12.8; ALDH1A1 inh: inconclusive

How did O=C(c1cccc(F)c1)N1CCC2(CC1)CCN(C(c1ccccc1)c1ccccc1)CC2 do in these assays?
HPGD block: -8.9%; ALDH1A1 inh: -9.0%

Results for CC(=O)c1sc(NC(=O)C(C)(C)C)nc1C ?
HPGD block: 2.2%; PNC inhibitor: 24.8; ALDH1A1 inh: 5.5%

Results for O=C(N/N=C/c1ccc([N+](=O)[O-])o1)c1ccc(O)cc1 ?
HPGD block: -29.7%; PNC inhibitor: -26.6; ALDH1A1 inh: 25.1µM*

What do the screens show for `COCCNS(=O)(=O)c1cc(C)c(C)cc1C`?
HPGD block: -0.5%; PNC inhibitor: 44.8; ALDH1A1 inh: -7.0%

How did O=C(COC(=O)c1cccs1)NCC1CCCO1 (configuration not stated) do in these assays?
HPGD block: inconclusive; PNC inhibitor: -11.3; ALDH1A1 inh: -0.2%

How did CN(C)c1cccc(O)c1 do in these assays?
HPGD block: -8.4%; ALDH1A1 inh: 8.91µM*

What do the screens show for `CC(=O)Oc1oc(-c2ccccc2)nc1C=Nc1ccccc1`?
HPGD block: 15.8µM*; PNC inhibitor: -0.2; ALDH1A1 inh: 17.8µM*

Results for Cc1nn(Cc2ccccc2)c(C)c1NC(=O)CCCn1nc([N+](=O)[O-])c(Cl)c1C ?
HPGD block: -16.2%; PNC inhibitor: 47.3; ALDH1A1 inh: inconclusive

Results for O=C(NCc1ccccc1Cl)c1ccccc1Oc1ccccc1 ?
HPGD block: -4.8%; PNC inhibitor: 34.7; ALDH1A1 inh: inconclusive

What do the screens show for `CCn1ccnc1CN(C)Cc1cn(-c2cccc(C)c2)nc1-c1cccc(F)c1`?
ALDH1A1 inh: 20µM*

What do the screens show for `C/C=C/OC(=O)NC(c1cccc(C)c1)[C@@]1(C(=O)OCC)CCCC1=O` (some centres not stated)?
ALDH1A1 inh: 18.2%[13.5 µM]

Results for CC(=O)OCC1OC(C#Cc2ccc(Br)cc2)C=CC1OC(C)=O (configuration not stated) ?
ALDH1A1 inh: -4.5%[13.5 µM]

What do the screens show for `O=C(Cc1ccc(Cl)cc1)Nc1cccc(S(=O)(=O)Nc2ccccc2F)c1`?
HPGD block: -5.6%; PNC inhibitor: inconclusive; ALDH1A1 inh: 4.3%

How did O=C(OCC1OC2C(Oc3nc(=O)ccn32)C1O)c1ccccc1 (configuration not stated) do in these assays?
HPGD block: -14.2%; PNC inhibitor: inconclusive; ALDH1A1 inh: inconclusive

Results for Cc1cccc(NC(=S)N(CCN(C)C)Cc2cc3cccc(C)c3[nH]c2=O)c1 ?
HPGD block: -2.7%; PNC inhibitor: -100.0*; ALDH1A1 inh: 0.8%

What do the screens show for `O=C(c1nn(Cc2ccccc2)c(=O)c2ccccc12)N1CCc2ccccc2C1`?
HPGD block: -6.1%; PNC inhibitor: 26.0; ALDH1A1 inh: 0.891µM*

What do the screens show for `Cc1ccc2[nH]c3nc(SCCN4CCOCC4)nnc3c2c1`?
HPGD block: -16.1%; PNC inhibitor: -4.2; ALDH1A1 inh: inconclusive

What do the screens show for `CC(C)[C@@H](CC(=O)N[C@@H]1CCNC[C@H]1C(=O)N[C@H](CC(=O)N[C@@H](CCC(=O)O)CC(=O)O)Cc1c[nH]c2ccccc12)NC(=O)C[C@H](CO)NC(=O)[C@@H]1CCCC[C@H]1N`?
HPGD block: -15.7%; ALDH1A1 inh: inconclusive

What do the screens show for `Oc1oc(-c2ccco2)nc1C=Nc1ccccc1`?
HPGD block: -1.4%; PNC inhibitor: 32.1; ALDH1A1 inh: 22.4µM*

Results for C=CCc1ccc(OCCCCN2CCC(C)CC2)c(OC)c1 ?
HPGD block: -4.0%; PNC inhibitor: inconclusive; ALDH1A1 inh: -12.1%

How did c1ccc(CNc2oc(-c3ccccc3)nc2-c2ccccc2)cc1 do in these assays?
HPGD block: -9.9%; ALDH1A1 inh: -11.7%

What do the screens show for `CN(C)Cc1cc(O)c(O)c(CN(C)C)c1`?
HPGD block: -2.4%; ALDH1A1 inh: -1.3%[13.5 µM]

What do the screens show for `CC1(C)Oc2ccc(C(=O)N3CCCC3)cc2N(CC(=O)NCc2ccccc2)C1=O`?
HPGD block: -9.2%; PNC inhibitor: 1.8; ALDH1A1 inh: -0.1%

How did Cc1ccc(N=c2ssnc2Cl)cc1 do in these assays?
HPGD block: 2.82µM*; PNC inhibitor: inconclusive; ALDH1A1 inh: 2.24µM*

Results for CC(C)NS(=O)(=O)c1ccc(OCC(=O)Nc2ccc(F)cc2)cc1 ?
ALDH1A1 inh: 9.1%

What do the screens show for `COc1ccc2c(c1)sc1nc(-c3ccccc3)cn12`?
HPGD block: -17.5%; PNC inhibitor: -96.2*; ALDH1A1 inh: -11.0%

What do the screens show for `COc1ccc(Br)cc1CNC(=O)CCc1nc(-c2ccccc2F)no1`?
HPGD block: -6.4%; PNC inhibitor: 8.6; ALDH1A1 inh: inconclusive

How did CC(C)Cn1c(N)c(C(=O)COC(=O)c2ccc([N+](=O)[O-])o2)c(=O)n(C)c1=O do in these assays?
ALDH1A1 inh: 17.8µM*

Results for O=C(O)c1ccccc1CSC1=NCCS1 ?
ALDH1A1 inh: 20µM*
